Screening data as filed in PubChem.
Compounds with a hit are over-represented: about 21% of the library has one in this group of screens.
Shiga toxin inh: inhibitors of Shiga toxin in Vero cells; Vero cells, Shiga toxin protein synthesis inhibition reporter; inhibition, % at 38.7 µM; 9.2% of 290,000 active; AID 2315; in the data active = inhibition mostly above about 28%, no sharp cut-off; inactive = mostly below about 43%; also: 0% is about no effect
FBPA Giardia inh: blocks Giardia fructose-bisphosphate aldolase activity | A8B2U2 | purified Giardia FBPA | Potency, µM (top dose mostly 59.6 µM), inactives show top-dose activity, negative = inhibition, actives largely listed as inhibitors | 0.71% of 290,000 active | AID 2451; also: potency is read from the fitted curve at half-maximal effect; % is scaled to controls: 0 for no effect and ±100 for the full control effect; nearly all actives have a fitted effect of over 55% in size
Target sequence (A8B2U2 whole entry, looked up): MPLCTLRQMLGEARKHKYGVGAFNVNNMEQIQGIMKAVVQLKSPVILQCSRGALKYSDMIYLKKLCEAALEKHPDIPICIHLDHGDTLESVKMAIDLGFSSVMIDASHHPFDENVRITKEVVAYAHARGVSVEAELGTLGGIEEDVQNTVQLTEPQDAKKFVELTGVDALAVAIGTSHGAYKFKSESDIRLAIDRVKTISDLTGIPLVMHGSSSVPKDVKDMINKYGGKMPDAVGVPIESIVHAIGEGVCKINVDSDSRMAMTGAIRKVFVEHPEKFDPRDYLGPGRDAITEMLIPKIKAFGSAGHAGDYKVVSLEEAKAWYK
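Giardia FBPA (40 nM reagent) was preincubated 10 min at RT with compound (up to 57.5 uM final), then substrate plus GAPDH/TPI/NAD/arsenate coupling system with diaphorase/resazurin was added; resorufin fluorescence (525/598 nm) was read after 20 min.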
Pf growth 96h: inhibits malaria parasite growth, 96 h. P. falciparum luciferase reporter growth, 96 h. Potency, µM (doses to about 28.7 µM), for the others: at the top dose activity change, negative = inhibition, usual class: inhibitors. 6.9% of 320,000 active. AID 504834; also: potency is read from the fitted curve at half-maximal effect; % is scaled to controls: 0 for no effect and ±100 for the full control effect
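Erythrocytes infected with luciferase-expressing P. falciparum were dispensed at 2% hematocrit and 0.05% parasitemia (final), then incubated with compounds 96 hours at 37 C in 5% CO2. Luminescence after detection reagent addition reported growth.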
Cycloheximide cs: counter-screen hit for Shiga toxin inhibitors, cycloheximide. 12% of 300,000 active. cell reporter, cycloheximide protein synthesis inhibition counterscreen. max response, %; in the data active = max response mostly above about 13%, no sharp cut-off; inactive = mostly below about 14%; also: read at 38.3 µM for the half of the compounds with a filed dose; 0% is about no effect
NS1 function inh: blocks influenza NS1 protein function; Potency, µM (titrated, usually from 46.1 µM), inactives show at the highest dose activity, positive = more growth; 0.4% of 270,000 active; calls by dose curve; also: potency is read from the fitted curve at half-maximal effect; actives are rising curves; nearly all actives have a fitted effect of over 50% in size
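S. cerevisiae expressing influenza A NS1, grown in glucose, washed, then diluted 1:100 into pH 6.0 -URA galactose medium with 23 nl compound. Growth recovery read as OD600; NS1-free strain serves as control.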
Pf growth 48h: P. falciparum growth inhibition at 48 hours (one generation); 5.9% of 310,000 active; Potency, µM (titrated, usually from 28.7 µM), for inactives: top-dose activity change, negative = inhibition, hits mostly inhibitors; P. falciparum luciferase growth in erythrocytes, 48 h; also: potency is read from the fitted curve at half-maximal effect; % is scaled to controls: 0 for no effect and ±100 for the full control effect
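Here the parasites carry a stable luciferase gene and grow inside erythrocytes in Albumax-based RPMI medium with compound for one erythrocytic cycle. Activity is scored as loss of luminescent signal.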
* marks the source's active call; other numbers are inactive results; u = inconclusive; x = no result given; [ ] = dose if it differs, or a comment. Unless noted, calls follow the shape of the dose curve; as a rule, active = well fitted curve in the direction sought with a large enough effect; inconclusive = small, poorly fitted or top-dose-only effect, or another doubt; inactive = no such curve, though single readings can be large; an effect the other way counts as inactive or inconclusive.

SMILES | Shiga toxin inh | FBPA Giardia inh | Pf growth 96h | Cycloheximide cs | NS1 function inh | Pf growth 48h
O=C(Nc1ccccc1)NC1CCS(=O)(=O)C1 (stereo unspecified) | 1 | 0% | 9.3µM* | -3 | -2%[9.22 µM] | 10%
O=C(NCCc1ccccc1)c1cccnc1 | 63* | 1% | 187% | 37* | -7% | x
Cc1nc2c(-c3ccc(F)cc3)cnn2c(N)c1-c1ccc(F)cc1 | 93* | 14% | u | 61* | 2% | -77%
O=C(Nc1cccc(C(=O)O)c1)/C(=C\c1ccccc1Cl)NC(=O)c1ccco1 | 26 | x | 0% | -6 | -6% | -15%
COc1ccc(/C=C/C(=O)N(C(C)C)C(C)C)cc1Br | 51* | -4% | u | 24* | -12% | 6.6µM*
Cc1ccc(C(=O)CNc2ccc(Br)cc2)cc1 | 44* | 2% | 0% | 10 | -14% | 32%
Cc1cccc(CSc2ncnc3ccccc23)c1 | 62* | -1% | 43% | 22* | x | 16%
Cc1ccc(C(=O)N2CCN(C)CC2)cc1S(=O)(=O)N1CCCCC1 | -10 | -14% | u | -3 | -1% | -12%
C/C(CC(=O)Nc1ccccc1C#N)=N\NC(=O)c1ccncc1 | 39 | -21% | 23% | 12 | 2% | -19%
Nc1c(C(=O)c2ccccc2)oc2ccc(Br)cc12 | 83* | 5% | u | 28* | -8% | 159%
C/C(=C\C(=O)c1ccc(C)o1)Nc1ccc2c(c1)OCO2 | 49* | u | 31% | 23* | -3% | -11%
COc1ccc(/C=N/N2C(=O)C3C4C=CC(C4)C3C2=O)cc1[N+](=O)[O-] (stereo unspecified) | 18 | 0% | 23% | 11 | -5% | 29%
COCCCN1C(=O)c2[nH]nc(-c3cc(C)cc(C)c3O)c2C1c1ccc(O)c(OC)c1 (stereo unspecified) | -4 | 1% | u | -1 | u | 9.3µM*
Cc1c(C(=O)N(C)c2cccc(Cl)c2)cnn1-c1ccccc1 | 60* | -11% | u | 39* | -14% | 9.3µM*
Cc1ccsc1/C=N/N=C1\C(=O)Nc2ccccc21 | 49* | 1% | 10% | 40* | -16% | 11%
COc1ccc(-c2cc(C(=O)Nc3ccc4c(c3)OCO4)no2)cc1 | 20 | 15% | -1% | 7 | -8% | 43%
c1ccc(NC2=Nc3ccccc3CC2)cc1 | 45* | 4% | u | 37* | -5% | x
COc1cccc(-c2c(-c3cc(OC)cc(OC)c3)n(C)c3ccc(-c4cccc5[nH]ccc45)cc23)c1 | x | x | u | x | x | 1.9µM*
COc1cccc(NC(=O)CCSc2ccc3ccccc3n2)c1 | 17 | -7% | 6.6µM* | 15* | -5% | 43%
Nc1nonc1C(=O)NCCNCc1ccccc1 | -8 | 4% | 12µM* | -2 | 3% | x
Cc1ccc(C(=O)Nc2cccc(Oc3ccccc3)c2)o1 | 34 | -7% | 37% | 30* | -134% | x
Cc1ccccc1CC1(CO)CCCN(C(=O)c2ccccc2Cl)C1 (stereo unspecified) | 44 | 0% | 9.3µM* | -2 | -4% | -3%
CC(C)n1c(NCc2ccccc2O)nc2ccccc21 | -9 | 22% | 33% | 2 | 14% | u
O=C(CSc1n[nH]c(-c2ccncc2)n1)Nc1ccc(Br)cc1 | -11 | -18% | u | -1 | -6% | -23%
COc1cccc(CNC(=O)CCS(=O)(=O)c2ccc3c(c2)CC(C)N3C(=O)C2CC2)c1 (stereo unspecified) | -6 | 4% | -3% | -4 | -11% | 3%
SMILES | Shiga toxin inh | FBPA Giardia inh | Pf growth 96h | Cycloheximide cs | NS1 function inh | Pf growth 48h
Cc1nc(SCCOc2ccccc2F)[nH]c(=O)c1Cc1ccccc1 | -7 | 5% | u | 23 | x | -6%
COC1=C(Nc2ccc(O)cc2)C(=O)c2ccccc2C1=O | 77* | u | 12µM* | 28* | -14% | u
Cc1ccccc1C(=O)OCC(=O)N(C)c1ccccc1 | 31 | -14% | 42% | 24* | -32% | -2%
O=C(COc1ccccc1)Nc1ccc(Cl)cc1Cl | 93* | 3% | 137% | 53* | -7% | 118%
Nc1nc(NS(=O)(=O)c2ccc(Cl)cc2)nn1-c1ccccc1 | 11 | 4% | 43% | -2 | -2% | 11%
CCCCN1CCC2C=CCC(C(=O)O)C2C1=O (stereo unspecified) | 2 | 1% | x | -7 | x | x
CCCc1nc2oc3cc(OC)ccc3c(=O)c2c(=O)n1CCc1ccccc1 | -5 | 3% | 0% | 1 | 0% | u
CCn1c(=O)n(CCc2ccccc2)c(=O)c2c3c(sc21)CCCC3 | -14 | 1% | u | -2 | 7% | x
O=C1CSC2(CCN(CCCN3c4ccccc4Sc4ccc(Cl)cc43)CC2)N1 | x | x | 8.5µM* | x | 0% | u
CC(=O)c1c(C)[nH]c(C(=O)N2c3ccccc3CC2C)c1C (stereo unspecified) | -10 | 1% | -12% | -5 | -12% | x
Cc1ccc(NC(=O)CCn2cnc3ccccc3c2=O)cc1 | 23 | 1% | u | 13 | -2% | 3%
COc1ccccc1N1CCN(C(=O)c2ccc3c(=O)n(Cc4ccc5c(c4)OCO5)c(=O)[nH]c3c2)CC1 | -6 | 1% | u | -5 | 14% | 1.5µM*
Cc1ccccc1C(=O)Nc1cccc(NC(=O)c2ncn[nH]2)c1 | 1 | -3% | -29% | 0 | 0% | 8%
CCCCOc1cccc(C2/C(=C(/O)c3ccc4c(c3)CC(C)O4)C(=O)C(=O)N2CCN2CCOCC2)c1 (stereo unspecified) | -7 | 16% | -16% | -2 | 12% | 3%
CC(C)C(OC(=O)c1nsc(Cl)c1Cl)C(=O)NCc1ccccc1 (stereo unspecified) | -4 | 9% | -6% | -1 | -12% | 2%
O=C(c1cc2c(s1)-c1ccccc1OC2)N1CCC2(CC1)OCCO2 | 39* | -3% | -20% | 40* | -5% | 212%
CCNc1ccc(C(=O)Nc2ccc3nc(C)sc3c2)cc1[N+](=O)[O-] | 32 | -1% | u | 27* | -16% | u
COc1ccc(-c2cccc(NC(=O)COc3ccc(Cl)cc3)c2)nn1 | 1 | 0% | u | 8 | -54% | -10%
Cc1[nH]c2ccccc2c1/C=C/c1nc2ccccc2c(=O)n1CCO | 49* | -1% | 11%[1.15 µM] | 25* | -10% | 9.3µM*
C=CC(=O)N1C(=O)c2ccccc2S1(=O)=O | x | -1% | x | x | x | x
O=C(CCNS(=O)(=O)c1ccc(Br)cc1)Nc1cccc(F)c1 | -13 | 2% | 27% | -5 | -2% | 19%
COc1ccc(N=CC2=C(O)CCCC2=O)cc1 | 76* | -4% | 6% | 37* | -5% | -5%
COc1ccc(C(=O)Nc2ccc(C)cn2)cc1S(=O)(=O)N1CCCc2ccccc21 | x | x | u | x | x | 12µM*
N#C/C(=C\c1coc2ccccc2c1=O)C(N)=S | 0 | -17% | u | 11 | x | 19%
Cc1csc(NC(=O)CCNC(=O)c2ccccc2Cl)n1 | 31 | 2% | 26% | 13 | x | 0%
